{"source": "the supplement of paper PMC10981050", "note": "Where a name gives a salt, the structure may show the parent alone.", "data": [{"test_system": "OCI-AML2", "assay": "cell viability relative to vehicle control; higher = less cytotoxic", "conditions": "10 µM; SRSF2 genotype: P95H/wt", "outline": "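Each screen used CRISPR-edited mutant and wild-type clones from four leukaemia lines. Compounds were acoustically dispensed at a single 10 µM dose, and CellTiter-Glo luminescence was read after 48 h with the supernatant first removed. Viability was analysed in Genedata Screener and given as percent of the on-plate vehicle control.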", "units": {"cell viability": "%"}, "values": [{"smiles": "COc1cc(C=O)c([N+](=O)[O-])cc1OC", "cell viability": 111}, {"smiles": "CCOc1ccccc1OCCN[C@H](C)Cc1ccc(OC)c(S(N)(=O)=O)c1", "note": "[Tamsulosin hydrochloride]", "cell viability": 92.7}, {"smiles": "O=C1CC(=O)c2c(Cl)c(Cl)c(Cl)c(Cl)c21", "cell viability": 99.7}, {"smiles": "CO/N=C(\\C(=O)N[C@@H]1C(=O)N2C(C(=O)O)=C(CSC(=O)c3ccco3)CS[C@H]12)c1csc(N)n1", "note": "[Ceftiofur hydrochloride]", "cell viability": 93.4}, {"smiles": "CC1=CC(=O)CC(C)(C)C1=O", "note": "[Ketoisophorone]", "cell viability": 96.1}, {"smiles": "CO[C@@]12[C@H](COC(N)=O)C3=C(C(=O)C(C)=C(N)C3=O)N1C[C@@H]1N[C@@H]12", "note": "[Mitomycin C]", "cell viability": 0.41}, {"smiles": "O=c1cc(-c2ccc(O)c(O)c2)oc2cc(O)cc(O)c12", "note": "[Luteolin]", "cell viability": 67.3}, {"smiles": "Cc1cc(C2CCCCC2)n(O)c(=O)c1", "note": "[Ciclopirox ethanolamine]", "cell viability": 18}, {"smiles": "N[C@@H]1CN(c2c(F)cc3c(=O)c(C(=O)O)cn([C@@H]4C[C@@H]4F)c3c2Cl)CC12CC2", "note": "[Sitafloxacin hydrate]", "cell viability": 102}, {"smiles": "COCCCN1CCC(NC(=O)c2cc(Cl)c(N)c3c2OCC3)CC1", "note": "[Prucalopride]", "cell viability": 80.5}, {"smiles": "COc1cc2nc(N3CCCC3)nc(NCCCCCN3CCCC3)c2cc1OC", "cell viability": 0.31}, {"smiles": "O=C(O)c1ccc2c(c1)C(=O)c1ccccc1C2=O", "note": "[Anthraquinone-2-carboxylic Acid]", "cell viability": 96.3}, {"smiles": "C[C@@H]1O[C@@H]1P(=O)(O)O", "note": "[fosfomycin tromethamine]", "cell viability": 106}, {"smiles": "CCCCCCCCCC[C@H](C(=O)O)[C@]1(C(=O)O)CCC(=O)O1", "note": "[Spiculisporic Acid]", "cell viability": 95.5}, {"smiles": "CC1(C)CCC2(C(=O)O)C(O)CC3(C)C(=CCC4C5(C)CC(O)C(O)C(C)(CO)C5CCC43C)C2C1", "note": "(stereo not given) [Polygalacic acid]", "cell viability": 104}, {"smiles": "C[C@H]1[C@H](NC(=O)/C(=N\\OC(C)(C)C(=O)O)c2csc(N)n2)C(=O)N1S(=O)(=O)O", "note": "[Aztreonam (Azactam, Cayston)]", "cell viability": 98.4}, {"smiles": "C#C[C@]1(O)CC[C@H]2[C@@H]3CCc4cc(O)ccc4[C@H]3CC[C@@]21C", "note": "[Ethinyl Estradiol]", "cell viability": 79.3}, {"smiles": "CC(C)COc1ccc(CNC(=O)N(Cc2ccc(F)cc2)C2CCN(C)CC2)cc1", "note": "[Pimavanserin]", "cell viability": 0.22}, {"smiles": "Oc1cc(O)c2c(c1)OC(c1ccc(O)c(O)c1)C(O)C2", "note": "(single isomer, unassigned; (+)) [(+)-Catechin hydrate]", "cell viability": 104}, {"smiles": "Cc1ccc([C@@H]2O[C@H](CO)[C@@H](O)[C@H](O)[C@H]2O)cc1Cc1ccc(-c2ccc(F)cc2)s1", "note": "[Canagliflozin]", "cell viability": 102}, {"smiles": "Nc1ncnc2c1c(-c1cnc3[nH]ccc3c1)nn2C1CCCC1", "cell viability": 2.15}, {"smiles": "COc1ccc(-c2oc3c(CC=C(C)C)c(O)cc(O)c3c(=O)c2O[C@@H]2O[C@@H](C)[C@H](O)[C@@H](O)[C@H]2O)cc1", "note": "[Baohuoside I]", "cell viability": 101}, {"smiles": "OC1CCC(Oc2cccc3cnc(Nc4ccc5nc[nH]c5c4)nc23)CC1", "note": "(stereo not given)", "cell viability": 1.67}, {"smiles": "CC(C)(C)c1[nH]cnc1/C=c1\\[nH]c(=O)/c(=C/c2ccccc2)[nH]c1=O", "note": "[NPI-2358 (Plinabulin)]", "cell viability": 2.13}, {"smiles": "CN(C)C(=O)c1ccc(S(=O)(=O)c2ccc(NC(=O)C(C)(O)C(F)(F)F)c(Cl)c2)cc1", "note": "(stereo not given)", "cell viability": 52.9}, {"smiles": "CN(C)C(=O)COC(=O)Cc1ccc(OC(=O)c2ccc(NC(=N)N)cc2)cc1", "note": "[Camostat Mesilate (FOY-305)]", "cell viability": 100}, {"smiles": "C[C@@H]1COC(Nc2ccc3ncnc(Nc4ccc(OCc5nccs5)c(Cl)c4)c3c2)=N1", "note": "[Varlitinib]", "cell viability": 87}, {"smiles": "CCOC(=O)[C@H](CCc1ccccc1)N[C@H]1CS[C@H](c2cccs2)CN(CC(=O)O)C1=O", "note": "[Temocapril HCl]", "cell viability": 102}, {"smiles": "Nc1ccn([C@H]2CC[C@@H](CO)O2)c(=O)n1", "note": "[Zalcitabine]", "cell viability": 58.7}, {"smiles": "OCCOCCN1CCN(Cc2cccc(Oc3ccccc3)c2)CC1", "cell viability": 84}, {"smiles": "CC(C)[C@H]1CC[C@H](C(=O)N[C@H](Cc2ccccc2)C(=O)O)CC1", "note": "[Nateglinide (Starlix)]", "cell viability": 105}, {"smiles": "Nc1ccc(O)c(C(=O)O)c1", "note": "[Mesalamine (Lialda)]", "cell viability": 97.2}, {"smiles": "NCCCCCN", "note": "[Cadaverine]", "cell viability": 97.1}, {"smiles": "CN[C@@H](C)C(=O)N[C@H](C(=O)N1CCC[C@H]1c1nc(C(=O)c2ccc(F)cc2)cs1)C1CCCCC1", "cell viability": 75.8}, {"smiles": "Nc1[nH]c(=O)ncc1Br", "note": "[5-Bromocytosine]", "cell viability": 98.1}, {"smiles": "COc1nc(C)cnc1NS(=O)(=O)c1cccnc1-c1ccc(-c2nnco2)cc1", "note": "[Zibotentan (ZD4054)]", "cell viability": 102}, {"smiles": "CC(=CCNc1ncnc2nc[nH]c12)CO", "note": "[Trans-Zeatin]", "cell viability": 104}, {"smiles": "CCCCCCCCOc1ccccc1C(=O)Nc1ccc(C(=O)OCC[N+](C)(CC)CC)cc1", "note": "[Otilonium Bromide]", "cell viability": 34.4}, {"smiles": "CCCCCCCC/C=C\\CCCCCCCCCCCC(=O)O", "note": "[Erucic acid]", "cell viability": 100}, {"smiles": "C=C1C(=O)[C@]23[C@H](O)[C@H]1CC[C@H]2[C@@]12CO[C@]3(O)[C@@H](O)[C@@H]1C(C)(C)CC[C@@H]2O", "note": "[Oridonin (Isodonol)]", "cell viability": 17.9}]}]}
